Among the data in PubChem BioAssay AID1531 (NMMLSC, 2009) are binding response (% of control) values, retold here.

Hit rate of the full screen: of about 290,000 compounds, about 3,300 (1.1%) were called active. This is one part of a sample in which actives are shown more often than they occur. Unmarked numbers belong to inactive results. Rule as the data show it: active = binding response below about 67% or above about 130%; inconclusive = no clear call, values can overlap the other calls; inactive = in between.

For the assay, the target named is Mitogen-activated protein kinase kinase kinase 2 (Homo sapiens) (UniProt Q9Y2U5). Put plainly: wildtype MEKK2 PB1-MEK5 interaction, increase or decrease – biochemical, multiplex bead flow cytometry, Alexa488-MEK5, primary screen (AID 1531). Conditions: Alexa488-MEK5 binding to MEKK2 WT, at 10 µM, actives lie on both sides. In general terms: Flow cytometry measures light scatter and fluorescence of single cells or particles in a stream.
`CC(=O)N1CC(=O)N(CC(=O)Nc2ccc(Br)cc2)C1=S`: the binding response (% of control) is 97%. For `CCc1nnc(NC(=O)CCN(c2ccc(C)cc2)S(=O)(=O)c2ccccc2)s1`, the binding response (% of control) is 108%.

As to `CCC(C)NC(=O)C1c2ccccc2Oc2ccccc21` (stereo not given), the binding response (% of control) is 72%. On to `COc1ccccc1N1CCN(CCCCOc2ccc(F)cc2)CC1`, for which the binding response (% of control) was 135% (active).

In the case of `O=C(CC1NCCNC1=O)Nc1cc(Cl)cc(Cl)c1` (stereo not given), the binding response (% of control) is 108%.

As to `Cc1cccc(OCC(=O)NCCCNC(=O)c2ccccn2)c1`, the binding response (% of control) is 98%. As for `O=C(NCC(=O)N(c1ccccc1)C(C(=O)NCC1CCCO1)c1ccccc1)c1cccs1` (stereo not given), the figure is 103%; as for `COc1ccc(CNc2nc3c(c(=O)[nH]c(=O)n3C)n2Cc2ccccc2)cc1`, 109%. With `Clc1cccc(Cl)c1OCCOCCNCc1ccccc1`, the binding response (% of control) is 109%. As for `Cc1cccc(OCC(=O)NCC(=O)N/N=C/c2ccc(N(C)C)cc2)c1`, the figure is 106%. Under `c1ccc2c(c1)C(=NC1CCCCC1)NC2=NC1CCCCC1` stands 145% (active).

`COc1ccc(C2CC(c3cccs3)=NN2c2ccc(F)cc2)cc1OC` (stereo not given): the binding response (% of control) was 88%. Under `CCOC(=O)C1CCN(C(=O)Cn2nc(C)c3c(C)n(-c4ccccc4)nc3c2=O)CC1` stands 101%. As for `COc1ccc2c(c1)CCNC2Cc1ccc(OC)c(O)c1` (stereo not given), the figure is 96%.

As to `COc1ccc(NC(=O)CS(=O)(=O)c2ccccc2)cc1`, the binding response (% of control) is 109%. As for `O=C(NCCc1c[nH]c2ccccc12)C1CCN(Cc2ccc(Br)cc2)CC1`, the figure is 125%; as for `CN1CCC(=O)N([C@H](CO)Cc2ccccc2)CC1`, 97%. With `CC(C)(C)n1nnnc1C(c1ccccc1F)N1CCN(C(=O)c2ccco2)CC1` (stereo not given), the binding response (% of control) is 99%. As for `COC(=O)c1c(NC(=O)COC(=O)[C@@H](NS(=O)(=O)c2ccccc2)C(C)C)sc2c1CCC2`, the figure is 1% [inhibitor] (active); as for `S=C(NCCCc1ccccc1)Nc1ccc(Br)cc1`, 100%; as for `CN(C)CCN(C(=O)C1=COCCO1)c1nc2ccc(Cl)cc2s1`, 111%. Under `O=C1Nc2ccc(Br)cc2/C1=N/N=C/C1=C(N2CCOCC2)C(=C\c2ccccc2)/CC1` stands 40% [inhibitor] (active); under `Cc1noc(C)c1C(=O)OCC(=O)/C=C1\N(C)c2ccccc2C1(C)C`, 96%. Consider `COc1ccc(OCC(=O)NNC(=O)c2cccc(C)c2)cc1`, for which the binding response (% of control) was 93%. As for `O=C(Nc1ccc(C(=O)N2CCCCC2)cc1)c1cccc([N+](=O)[O-])c1`, the figure is 100%; as for `O=C(CSc1nc(Nc2ccccc2)nc(N2CCOCC2)n1)Nc1cc(Cl)ccc1O`, 99%; as for `O=C(Nc1ccc(Cl)cc1)OCc1cc(-c2ccccc2)on1`, 112%. Under `COc1ccc(CCNCc2c(-c3ccccc3)n(C)c3ccccc23)cc1` stands 131%; under `CN(CC(=O)O)S(=O)(=O)c1ccc2oc3ccccc3c2c1`, 110%; under `CCc1ccc(N(CC(=O)Nc2sc3c(c2C(=O)OC)CCCC3)S(C)(=O)=O)cc1`, 93%. Under `Cc1ccc(-c2nc(-c3ccncc3)no2)c(C)c1` stands 104%; under `CCCCOC(=O)c1ccc(N2C(=O)CC(N3CCN(C/C=C/c4ccccc4)CC3)C2=O)cc1` (stereo not given), 176% (active); under `CCOC(=O)C1(Cc2ccccc2C(F)(F)F)CCN(C(=O)c2cc(C)n(C)n2)CC1`, 91%. Consider `CC(=O)N[C@H]1[C@H]([C@H](O)[C@H](O)CO)OC(C(=O)O)=C[C@@H]1O`, for which the binding response (% of control) was 106%. As for `O=C(NCc1nnc(SCC(=O)N2CCCCCC2)o1)c1ccc(F)cc1`, the figure is 102%; as for `Cc1c(CCOC(=O)CC23CC4CC(CC(C)(C4)C2)C3)sc[n+]1Cc1ccc([N+](=O)[O-])cc1`, 172% (active). Regarding `Cc1ccc2c(c1)N(CC(=O)N1CCC(O)CC1)C(=O)CO2`, the binding response (% of control) is 94%. Consider `CCCc1cc(=S)n2c([nH]c3ccccc32)c1C#N`, for which the binding response (% of control) is -3% [inhibitor] (active). Under `COCCCNC(=S)N1CCN(c2nc(-c3cccc(OC)c3)cs2)CC1` stands 95%; under `Cc1ccc(NC(=S)N(CCN2CCCCC2)Cc2ccco2)cc1C`, 97%. As for `N#C/C(=C\c1cccnc1)C(=O)Nc1ccc(SC(F)F)cc1`, the figure is 107%. As for `COCCNC(=O)CN(Cc1ccco1)C(=O)CCC(=O)Nc1nccs1`, the figure is 103%; as for `Cc1c(NC(=O)CSc2nnnn2-c2ccc(C(=O)O)cc2)c(=O)n(-c2ccccc2)n1C`, -12% (active).

Turning to `O=C(OCC(=O)N1CCN(C(=O)c2ccco2)CC1)c1cccc(O)c1`, the binding response (% of control) was 106%. Under `O=C(Nc1ccc(C(=O)N2CCOCC2)cc1)Nc1cccc(C(F)(F)F)c1` stands 102%; under `O=C(CC1SCCNC1=O)Nc1ccc(Cl)c(Cl)c1` (stereo not given), 186% (active). Take `CCn1ccnc1CN(C)C(=O)c1ccc2nc(Cc3ccc(OC)cc3)oc2c1`: the binding response (% of control) was 103%. As for `O=C(c1ccc(Cl)cc1)n1cnc2ccccc21`, the figure is 106%.

`CN(Cc1ccco1)S(=O)(=O)c1nnc(NC(=O)c2ccccc2)s1`: the binding response (% of control) was 96%.

Take `Cc1ccc(C)c(CN2CCC(CNC(=O)Nc3ccc(C)c(F)c3)CC2)c1`: the binding response (% of control) was 150% (active).

In the case of `CC(=O)N1c2ccc(S(=O)(=O)N3CCC(C(=O)NCc4ccc(F)cc4)CC3)cc2CC1C` (stereo not given), the binding response (% of control) is 99%. As for `CCN(CC)S(=O)(=O)c1ccc(N2CCOCC2)c(NC(=O)C2CSC3(C)CCC(=O)N23)c1` (stereo not given), the figure is 100%; as for `O=C(CN1CCc2ccccc21)NC(c1ccccc1)c1ccccc1`, 95%; as for `O=C(NCc1ccccn1)c1cc(Br)ccc1Cl`, 106%. Turning to `CCN(CC)C(=O)CC(c1ccc2c(c1)OCO2)c1c(OC)cc(OC)c2c(-c3ccccc3)cc(=O)oc12` (stereo not given), the binding response (% of control) is 143% (active).

For the molecule `Fc1ccccc1/C=N/Nc1cc(N2CCCCC2)ncn1`, the binding response (% of control) is 108%. Consider `Cc1ccc(NC(=S)N(CCCN2CCC(C)CC2)Cc2ccco2)cc1`, for which the binding response (% of control) is 107%. Under `CCn1cc(CN2CCC(C(=O)Nc3cccc(-c4cccc(Cl)c4)c3)CC2)c(C)n1` stands 166% (active). Under `CCCCCc1c(C)nc(N2CCN(Cc3ccc4c(c3)OCO4)CC2)[nH]c1=O` stands 97%; under `O=C(CCl)NNc1nc(-c2ccccc2)c2cc(Cl)ccc2n1`, 102%.
